Pol kappa inh-1: inhibitors of human DNA polymerase kappa | 0.53% of 400,000 active | Potency, µM (doses to about 107 µM), actives largely listed as inhibitors | purified Pol kappa, fluorescent DNA synthesis assay, 10 min | AID 588579
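Kinetic fluorescence screen: compound preincubated 15 min RT with 10 nM enzyme; 50 nM substrate (final) initiates; reads at 0/10 min.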
Pol eta inh-1: DNA polymerase eta (human) inhibition. Q9Y253. AID 588591. Potency, µM (titrated, usually from 114 µM), usual class: inhibitors. 1.2% of 390,000 active. recombinant Pol eta, fluorescent DNA replication assay
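Fluorescent replication assay: 50 nM final substrate added after a 15 min room-temperature compound preincubation with 10 nM enzyme. Signal taken at 0 min and again at 10 min.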
POLI inh: inhibitors of human DNA polymerase iota; Q9UNA4; Pol iota fluorescent replication assay, 10 min; Potency, µM (highest dose often 115 µM), actives largely listed as inhibitors; 1% of 390,000 active
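Fluorescent replication assay read twice, at 0 min and 10 min after adding 50 nM (final) substrate. Enzyme (10 nM) and compounds were first incubated 15 min at room temperature; enzyme-free buffer wells were negative controls.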
PI5P4Ka inh: blocks human PI5P4K alpha kinase activity. P48426. PI5P4Kalpha enzyme, ADP-Glo luminescence, 60 min; hits give low values. max response, %. 1.2% of 330,000 active; active means max response of -50% or lower; inconclusive means between -30% and -50%; inactive means -30% or higher; further: value at the top dose of about 77 µM
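Controls without substrate or without enzyme flank wells where PI5P4Kalpha converts substrate using 5 microM ATP (final). Incubation lasts 60 minutes at room temperature; ADP formed is read by ADP-Glo luminescence.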
FEN1 inhibitor: blocks human flap endonuclease 1. P39748. Recombinant FEN1 flap cleavage, fluorescence, 15 min. Potency, µM (top dose mostly 114 µM), actives largely listed as inhibitors. 0.35% of 390,000 active. AID 588795; further: nearly all actives have a fitted effect of over 65% in size
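Nuclease activity of 10 nM FEN1 was measured after 15 min of room-temperature exposure to titrated compounds, by adding 50 nM flap substrate and reading plates at 0 and 15 min.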
POLB inh: DNA polymerase beta (human) inhibition; P06746; Pol beta primer extension/strand displacement, fluorescence kinetic; Potency, µM (titrated, usually from 114 µM), most hits filed as inhibitors; 1.3% of 340,000 active; AID 485314
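Human Pol beta at 10 nM; strand-displacement substrate 50 nM final. Compound exposure 15 min at room temperature before start, reaction 10 min at room temperature.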
GALK inh confirm: galactokinase (human) inhibition, confirmation | AID 2015 | purified GALK, Kinase-Glo ATP depletion luminescence | shares compounds with Pol eta inh-1 | 70% of 150 active | Potency, µM (titrated, usually from 115 µM), usual class: inhibitors
Target sequence (P51570 whole entry, looked up): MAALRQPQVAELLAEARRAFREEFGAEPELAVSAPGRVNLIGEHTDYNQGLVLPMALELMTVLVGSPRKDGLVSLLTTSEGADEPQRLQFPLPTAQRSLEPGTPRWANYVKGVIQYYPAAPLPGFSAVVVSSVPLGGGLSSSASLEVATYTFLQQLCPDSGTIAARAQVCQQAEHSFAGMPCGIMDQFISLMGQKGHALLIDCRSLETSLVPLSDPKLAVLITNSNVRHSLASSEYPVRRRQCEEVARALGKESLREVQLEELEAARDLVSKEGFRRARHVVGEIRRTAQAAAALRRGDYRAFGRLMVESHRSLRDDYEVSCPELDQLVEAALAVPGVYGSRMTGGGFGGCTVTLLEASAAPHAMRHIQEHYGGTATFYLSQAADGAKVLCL
Redox cycling: counter-screen for GALK inhibitors: redox cycling H2O2 generation | AID 2035 | Phenol red-HRP H2O2 redox cycling, absorbance 600 nm | shares compounds with Pol eta inh-1 | 40% of 150 active | Potency, µM (titrated, usually from 115 µM), most hits filed as inhibitors
HEK293 viability: HEK-293 cytotoxicity, GALK inhibitor secondary | shares compounds with Pol eta inh-1 | HEK-293 viability, ATP luminescence (CellTiter-Glo), 24/48 h | Potency, µM (titrated, usually from 46.1 µM), most hits filed as inhibitors | 10% of 170 active | AID 2547
Pol kappa inh-2: confirmation of human DNA polymerase kappa inhibitors; purified Pol-kappa, fluorescent strand-displacement substrate; 76% of 920 active; Potency, µM, actives largely listed as inhibitors; shares compounds with Pol eta inh-1
Pol eta inh-2: confirmation of human DNA polymerase eta inhibitors. shares compounds with Pol eta inh-1. 64% of 2,600 active. Pol eta primer extension, TAMRA/BHQ fluorescence, 10 min. Potency, µM, usual class: inhibitors
Hits are given with their value; 0 = inactive; ? = inconclusive; - = not tested or not shown; [ ] = remark or other dose. An excerpt weighted towards active compounds, which were near 2.8% of everything screened. Unless noted, the call rests on the fitted dose curve; in most records, active means well fitted curve in the direction sought with a large enough effect; inconclusive means small, poorly fitted or top-dose-only effect, or another doubt; inactive means no such curve, though single readings can be large; an effect the other way counts as inactive or inconclusive.

SMILES	Pol kappa inh-1	Pol eta inh-1	POLI inh	PI5P4Ka inh	FEN1 inhibitor	POLB inh	Pol eta inh-2	others
Cc1cc(C(=O)NNC(=S)NC(C)c2ccccc2)c2ccccc2n1 (stereo unspecified)	0	0	0	0	0	0	-
CS(=O)(=O)Nc1cccc(-c2nccc(NCc3ccccc3)n2)c1	0	-	-	-	-	-	-
COc1cc(NC(=O)c2ccc(-c3ccc(F)c(F)c3)c3ccoc23)cc(OC)c1OC	-	-	-	0	-	-	-
O=C(Nc1nccs1)[C@@H]1CC=C[C@@H]2CCN(C3CCCCC3)C(=O)[C@@H]21	0	-	0	-	0	-	-
CC1=NN(c2ccc(C)cc2)C(=O)/C1=C/c1ccc(-c2cc([N+](=O)[O-])ccc2O)o1	79.4µM	20µM	20µM	-94.1	0	7.08µM	?	Pol kappa inh-2=16.8
O=C(O)CSc1nc(-c2ccccc2)nc2c1oc1ccccc12	0	0	0	0	0	0	-
CCn1cc(C(=O)N[C@@H](CC(C)C)C(=O)NCCCn2ccnc2)c(=O)c2cc3c(cc21)OCO3	0	0	0	0	0	0	-
O=C(Cn1nnc(-c2cccc(C(F)(F)F)c2)n1)NCc1ccc(F)cc1	0	0	0	-	0	0	-
COc1ccc2[nH]cc(CCNC(=O)c3cnn(-c4ccccc4Cl)c3C3CCN(C(=O)OC(C)(C)C)CC3)c2c1	0	0	0	-	0	0	-
Cc1cc(C)cc(OCCSc2nc(-c3ccc(C(C)(C)C)cc3)nc3cc(=O)[nH]n23)c1	0	?	0	-	0	22.4µM	84.9
O=C1OC(C(=O)O)Cc2ccccc21 (stereo unspecified)	0	0	0	-	0	0	-	GALK inh confirm=0;Redox cycling=0;HEK293 viability=0
CCOC(=O)CCSCC(=O)Nc1nnc(C)s1	0	0	0	0	0	0	-
CN(C(=O)COC(=O)c1ccc(-c2ccc(O)cc2)cc1)C1CCS(=O)(=O)C1 (stereo unspecified)	0	?	0	0	0	0	-
Cc1ccc(CSc2nnc(-c3ccncc3)n2CC2CCCO2)cc1 (stereo unspecified)	0	0	0	0	0	0	-
CS(=O)(=O)c1cnc(-c2ccccc2)nc1-c1ccccc1Cl	0	0	0	0	0	0	-
Cc1ccc(NC(=O)CCl)c(C)c1	0	0	0	0	0	0	-
O=C(CCC(=O)c1cccs1)NNC(=O)c1ccccc1O	?	28.2µM	?	-51.6	0	-	?
COc1ccc(/C=N\NC(=O)COc2ccc(Cl)cc2Cl)c(C(=O)O)c1OC	0	0	0	0	0	0	-
CCOC(=O)c1ccc(NC(=O)CN2CCN(C(=O)C3CCCO3)CC2)cc1 (stereo unspecified)	0	0	0	0	0	0	-
S=c1[nH]nc(-c2cccc(Cl)c2)n1/N=C/c1ccco1	0	?	?	?	0	?	-
COc1ccc2occ(CC(=O)Nc3ccc(S(=O)(=O)Nc4nc(C)cc(C)n4)cc3)c2c1	?	25µM	79µM	-	?	28µM	?	Pol kappa inh-2=42
COc1cc(NC(=O)CSc2nc(-c3ccc(C)cc3)nc3c2Cc2ccccc2O3)cc(OC)c1	0	0	0	-	0	0	-
CC(C)(C)n1ncc2c(=O)n(Cc3ccc(C#N)cc3)cnc21	?	-	?	-	0	-	-
NC(=S)N/N=C/c1coc2ccc(Br)cc2c1=O	0	0	0	0	0	0	-
N#Cc1c(-c2ccccc2)nc(SCC(=O)Nc2ccc(OC(F)(F)Cl)cc2)[nH]c1=O	0	?	0	?	0	22µM	-	Pol kappa inh-2=?
SMILES	Pol kappa inh-1	Pol eta inh-1	POLI inh	PI5P4Ka inh	FEN1 inhibitor	POLB inh	Pol eta inh-2	others
COc1cccc(-c2coc3c(C)c4oc(=O)c(CCC(=O)O)c(C)c4cc23)c1	0	50.1µM	?	0	?	?	47.8
CCC12CN3CC(C)(CN(C1)C3c1ccc(O)cc1O)C2=O (stereo unspecified)	0	0	0	-	0	0	-
CCOC(=O)C1Nc2ccc(C(F)(F)F)cc2C2c3ccccc3CC12 (stereo unspecified)	0	0	0	0	0	-	-
COc1ccc(C2=Nn3c(nnc3-c3ccccc3OC)SC2)cc1O[C@H]1CCOC1	-	-	-	-	-	-	-	Pol kappa inh-2=2.67
Cc1ccc(NC(=O)Cn2nnc(-c3nc(-c4ccc(Cl)cc4)no3)c2N)cc1C	0	0	0	-	0	0	-
Cc1ccc(C(=O)N/C(=C\c2ccc(Cl)cc2)C(=O)NCCN2CCOCC2)cc1	0	0	0	0	0	0	-	GALK inh confirm=0;Redox cycling=0;HEK293 viability=0
COc1cc2c(cc1[N+](=O)[O-])-c1ccc([N+](=O)[O-])cc1C2=NNC(N)=S	-	10µM	-	-58.6	-	-	-	Pol kappa inh-2=67
CCN=c1scc(C)n1/N=C/c1cc(Br)c(O)c(Br)c1	0	?	0	?	0	?	-
O=C(COC(=O)COc1ccccc1)Nc1ncc([N+](=O)[O-])s1	?	10µM	?	-53.1	?	-	30.1	Pol kappa inh-2=11.9
CC(/C=N/n1c(-c2ccncc2)n[nH]c1=S)=C\c1ccco1	50.1µM	?	20µM	?	?	0	?
CCOc1ccc(Nc2nc(Cc3nnc(SCC(=O)O)o3)cs2)cc1	?	50.1µM	?	-	0	79.4µM	?
COc1ccc(C(=O)NCC(c2ccc3c(c2)OCO3)N2CCN(c3ccccc3F)CC2)cc1 (stereo unspecified)	0	0	0	-	0	0	-
COc1cc(O)cc2cc3c(c(O)c12)C(=O)CC(C)(O)O3 (stereo unspecified)	?	45µM	?	?	?	50µM	?
CCOC(=O)/C=C(\C)Sc1cc(O)c2ccccc2c1O	0	28µM	?	?	?	35µM	-	GALK inh confirm=30µM;Redox cycling=19µM;HEK293 viability=?
CC(C#N)(Cc1ccccc1)Nc1ccccc1 (stereo unspecified)	0	0	0	0	0	-	-
Cc1ccc(C(=O)N/C(=C\c2ccc(C)o2)C(=O)O)cc1	?	31.6µM	0	0	0	?	?
COc1ccc(Nc2cc(C(=O)NCCCN3CCN(c4ccccc4F)CC3)c3ccccc3n2)c(OC)c1	0	0	0	-	0	0	-
Cc1cccc(-c2n[nH]c(=S)n2/N=C/C=C/c2ccco2)c1	44.7µM	79.4µM	12.6µM	?	?	?	?
CCc1cccc(NC(=O)CCS(=O)(=O)c2ccc(Br)cc2)c1	0	25.1µM	0	0	0	7.08µM	84.9	Pol kappa inh-2=42.3
